PubChem BioAssay AID1566 (Sanford-Burnham Center for Chemical Genomics, 2009)
In all, about 290,000 compounds went through this assay and about 1,800 (0.62%) were called active. The sample holds actives, similar compounds and a random draw of the others, so the mix is not that of the screen. Cut-off read from the data, not from the text of the source: active = inhibition above about 50%; inactive = the rest.

assay: inhibition of NOD2-driven NF-kB reporter – cell-based, luminescence, uHTS, HEK293 (AID 1566); conditions: HEK293 NOD2/NF-kB luciferase reporter, at 4 µM, stronger effect = higher value

inhibition, inactive:
COc1ccccc1-n1c(SCC(=O)N2CCOCC2)nc2ccccc2c1=O 2.8%
Cc1sc2ncnc(NCC(c3ccccc3)N(C)C)c2c1C (stereo unspecified) 10.2%
C#CC(=O)N(c1ccc(OC)c(OC)c1)C(C(=O)NC1CCCC1)c1cccs1 (stereo unspecified) -0.2%
O=C(CSc1nc2ccccc2[nH]1)Nc1cccc(S(=O)(=O)N2CCOCC2)c1 24.9%
COCCNC(=O)c1cc2cc3ccc(OC)cc3nc2o1 11.5%
Cc1cccnc1NC(=O)c1cccc(S(=O)(=O)N2CCCc3ccccc32)c1 0.8%
Nc1nc(Nc2cccc(Cl)c2)nc(NCCO)c1[N+](=O)[O-] 15.3%
Cc1ccc(C(=O)Nc2cccc(C(F)(F)F)c2)cc1Nc1cnccn1 14%
Cc1ccc2cccc(OCC(=O)c3cc(C)n(Cc4ccco4)c3C)c2n1 -10.4%
CCOC(=O)N1CCN(Cc2cc(Cl)c3cccnc3c2O)CC1 11.2%
Cc1ccc(C(=O)Nc2ccc(CC(=O)O)cc2)o1 7.5%
CCN(CC(=O)Nc1c(F)cccc1F)C(=O)CCc1c[nH]c2ccccc12 -24.9%
COc1ccc(-c2nc(CN3CCN(c4cc(C)nc(C)c4)CC3)c(C)o2)c2ccccc12 30.3%
O=C(N/N=C/c1ccc([N+](=O)[O-])o1)c1cc2c(ccc3ccccc32)o1 12.1%
CCCc1ccc(-c2cc(C(=O)Nc3ccc([N+](=O)[O-])cn3)c3ccccc3n2)cc1 -29.8%
Cc1cccc(NC(=O)CCC(=O)Nc2nnc(C(F)(F)F)s2)c1 8.6%
COCCCN=C1NN=C(c2cc(C)n(Cc3ccccc3Cl)c2C)CS1 -30.7%
COc1cc(NC(=O)c2cc3ccccc3cc2OC)ccc1NC(=O)c1cccs1 45.8%
Cc1nc2ccc(NC(=O)c3ccc(Cl)c(S(=O)(=O)N(C)c4ccccc4)c3)cc2s1 38.6%
O=[N+]([O-])c1ccc(C2OCCO2)cc1CS(=O)(=O)c1ccccc1 -3.4%
FC(F)(F)c1cc(-c2ccccc2)nc2ncnn12 -1.1%
CCn1c(=O)c(C(=O)Nc2ccccc2S(N)(=O)=O)c(O)c2ccccc21 -12.7%
CCc1ccc(-c2cc(C)no2)cc1S(=O)(=O)N1CCOc2ccc(C)cc21 16.8%
CC(C)c1ccc(C(C(=O)NC2CCCC2)N(C(=O)c2csnn2)C2CC2)cc1 (stereo unspecified) 12.1%
COc1ccc(-c2[nH]ncc2CN2CCN(c3ccccn3)CC2)c(OC)c1 11.3%
COC(=O)Cc1[nH]n(-c2nc3ccccc3s2)c(=O)c1C(C)=Nc1ccc(Cl)cc1 6.3%
Cc1ncc(CO)c(/C=N/Nc2cccc(Cl)n2)c1O -52.5%
Cc1nc(NCCc2ccc(S(N)(=O)=O)cc2)c2c(C)c(C)sc2n1 45.1%
Cc1cc(C)c2nc(Cl)c(CN(Cc3ccco3)C(=O)Nc3ccccc3C)cc2c1 -17.6%
Cc1ccc(C2CC(c3cccs3)=NN2C(=O)CCl)cc1 (stereo unspecified) 37.3%
CCCN(CCC)S(=O)(=O)c1ccc(C(=O)NNc2nc(-c3ccccc3)c3cc(Br)ccc3n2)cc1 -5%
CCOC(=O)c1c(C)[nH]c(C)c1C(=O)CSc1nc2ccccc2c(=O)n1-c1ccc(C)cc1 -12.1%
O=[N+]([O-])c1ccc(Nc2ccccc2)c2nonc12 42%
Cc1ccc(N2CC(C(=O)N3CCN(C(=O)c4ccco4)CC3)CC2=O)cc1 (stereo unspecified) 3.8%
O=C(CCl)Nc1ccccc1Sc1ccccc1 -24.6%
CCn1c(C)c2c(C)nnc(C)c2c1C 8.3%
COc1ccc(CC(=O)Nc2ccc(OC)nc2)cc1 6.1%
Cc1[nH]n(-c2ccccc2)c(=O)c1-c1ccc(Cl)cc1 -50.4%
CCOC(=O)CC1C(=O)NCCN1c1nc2c(C)cccn2c(=O)c1/C=C1\SC(=S)N(C(C)CC)C1=O (stereo unspecified) 49%
CSc1ccc(C(=O)C2CCCN(C(=O)CCc3cnn(C)c3)C2)cc1 (stereo unspecified) 11%
C=CCn1c(C)cc(C2=NNC(=NCc3ccccc3)SC2)c1C -78%
CCCCc1c(C)c(C#N)c2nc3ccccc3n2c1NCCN(C)C -20.8%
Cc1ccc(C(=O)NNC(=O)CCN2C(=O)C3CCCCC3C2=O)cc1 (stereo unspecified) 11.6%
CCOC(=O)C1=C(c2ccccc2)O/C(=C(/C(=O)OC)C(F)(F)F)S1 5.4%
COc1ccc2cnn(CCOc3ccccc3)c(=O)c2c1OC -68.5%
CNc1nnc(-c2cc3ccccc3oc2=O)s1 -76.8%
CC(NC(=O)CSc1nc2ccccc2n1CCC#N)c1ccc(F)cc1 (stereo unspecified) 19.2%
Clc1cccc(Cl)c1C[n+]1ccc2ccccc2c1 18.8%
CCOc1ccc(S(=O)(=O)N2CCC(C(=O)N3CCCC3)CC2)cc1C 24.6%
O=C(NC(Cc1ccc2c(c1)OCO2)C(=O)NC(Cc1ccccc1)C(=O)O)c1ccccc1 (stereo unspecified) 0%
O=C(NC1CCCCCC1)C(=S)NC1CCCCC1 -56.5%
CC(C)(C)c1ccc(C(=O)OC/C(O)=C(\C#N)c2nc3ccccc3s2)cc1 30.1%

inhibition, active:
COc1ccc(C(CNc2ncnc3sc(C)c(C)c23)N(C)C)cc1 (stereo unspecified) 69.8%
CC(C)(C)c1ccc(OC(=O)Nc2ccc(O)c(C(=O)O)c2)cc1 51.6%
O=S(=O)(Nc1nc2ccccc2nc1Nc1cccc(S(=O)(=O)N2CCCCC2)c1)c1ccccc1 55.5%
CCOC(=O)C1=C(c2ccccc2)O/C(=C(/C#N)C(F)(F)F)S1 51.4%
Oc1ccc2ccccc2c1N=Nc1nccs1 91.9%
CCOc1ccc(OCc2ccc(C(=O)N/N=C(\C)c3ccccn3)cc2)cc1 76.9%
COc1ccc(-c2csc(N3CCN(c4cc(C)nc5ccccc45)CC3)n2)cc1OC 70%
Cc1ccc(-c2nc(-c3ccccn3)no2)cc1 84.3%
COC(=O)c1ccc(NC(=O)c2cccc(N3C(=O)C4C5C=CC(C6CC56)C4C3=O)c2)cc1 (stereo unspecified) 58.5%
